# Source: PubChem BioAssay (NCATS)
# Values joined by “and” are separate entries in the source; they are usually repeats but may differ in a detail not shown here. Identical values can stand only once. Values without a mark were called inactive. Records with an inconclusive call do not appear. Active and inactive are the calls of the source. Calls follow the shape of the dose curve; as a rule, active = well fitted curve in the direction sought with a large enough effect; inconclusive = small, poorly fitted or top-dose-only effect, or another doubt; inactive = no such curve, though single readings can be large; an effect the other way counts as inactive or inconclusive.
# Legend:
# [1] = target: Cytochrome P450 2C9 (Homo sapiens) (UniProt P11712); test: qHTS Assay for Inhibitors and Substrates of Cytochrome P450 2C9 (AID 883); also: nearly all actives have a fitted effect of over 60% in size; also: potency is read from the fitted curve at half-maximal effect; as to activity change, negative = inhibition: % is scaled to controls: 0 for no effect and ±100 for the full control effect
# Sequence of Cytochrome P450 2C9 (Homo sapiens) (P11712 whole entry, looked up): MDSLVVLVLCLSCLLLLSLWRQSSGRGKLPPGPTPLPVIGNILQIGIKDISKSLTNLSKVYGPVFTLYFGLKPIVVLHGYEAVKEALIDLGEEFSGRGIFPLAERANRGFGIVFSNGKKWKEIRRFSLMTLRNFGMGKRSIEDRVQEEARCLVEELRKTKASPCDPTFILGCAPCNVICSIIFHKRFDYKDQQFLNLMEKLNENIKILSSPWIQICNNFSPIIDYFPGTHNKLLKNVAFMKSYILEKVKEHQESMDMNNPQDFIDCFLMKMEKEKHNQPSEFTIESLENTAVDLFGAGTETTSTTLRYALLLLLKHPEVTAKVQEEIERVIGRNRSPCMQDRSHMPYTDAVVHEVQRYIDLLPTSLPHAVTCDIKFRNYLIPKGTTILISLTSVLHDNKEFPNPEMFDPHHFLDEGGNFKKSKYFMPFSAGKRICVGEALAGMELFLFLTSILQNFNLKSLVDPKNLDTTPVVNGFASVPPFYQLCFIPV
# Outline: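 Human CYP2C9 (10nM) hydroxylated Luciferin-H (100uM, at its KM) to luciferin in 25mM KPO4. Compound was preincubated 10 min at 37C, then NADPH regeneration started a 60 min reaction at 37C. Luminescence was read after detection reagent, normalized to 57uM sulphaphenazole.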
# [2] = target: Cytochrome P450 3A4 (Homo sapiens) (UniProt P08684); test: qHTS Assay for Inhibitors and Substrates of Cytochrome P450 3A4 (AID 884); also: nearly all actives have a fitted effect of over 50% in size; also: potency is read from the fitted curve at half-maximal effect; as to activity change, negative = inhibition: series mostly up to about 57 µM; % is scaled to controls: 0 for no effect and ±100 for the full control effect
# Sequence of Cytochrome P450 3A4 (Homo sapiens) (P08684 whole entry, looked up): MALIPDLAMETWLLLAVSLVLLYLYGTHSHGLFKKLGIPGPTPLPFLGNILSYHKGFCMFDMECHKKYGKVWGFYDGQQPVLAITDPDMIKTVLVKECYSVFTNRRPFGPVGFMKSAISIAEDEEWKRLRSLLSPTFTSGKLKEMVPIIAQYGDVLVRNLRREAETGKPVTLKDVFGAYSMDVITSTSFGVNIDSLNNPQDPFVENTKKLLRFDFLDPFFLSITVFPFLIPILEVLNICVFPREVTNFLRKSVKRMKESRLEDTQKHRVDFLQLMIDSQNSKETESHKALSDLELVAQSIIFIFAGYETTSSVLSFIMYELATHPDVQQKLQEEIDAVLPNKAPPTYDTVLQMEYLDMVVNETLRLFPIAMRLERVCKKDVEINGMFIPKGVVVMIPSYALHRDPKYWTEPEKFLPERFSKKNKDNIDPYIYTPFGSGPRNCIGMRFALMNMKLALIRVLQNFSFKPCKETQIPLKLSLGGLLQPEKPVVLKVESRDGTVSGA
# Outline: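 20 nM human CYP3A4 with 25 uM Luciferin-PPXE (at KM) in 200 mM KPO4, preincubated 10 min with compound; NADPH regeneration started a 60 min RT reaction. Luciferin detected by luminescence, normalized to 57 uM ketoconazole as full inhibition.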
# [3] = target: Cytochrome P450 3A4 (Homo sapiens) (UniProt P08684); test: qHTS Assay for Activators of Cytochrome P450 3A4 (AID 885); also: nearly all actives have a fitted effect of over 65% in size
# Outline: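 Steps: enzyme/substrate mix dispensed; compound added, 10 min RT; NADPH regeneration solution added, 60 min RT; luciferin detection buffer stops reaction; 20 min later luminescence measured.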
# [4] = target: Cytochrome P450 2C19 (Homo sapiens) (UniProt P33261); test: qHTS Assay for Inhibitors and Substrates of Cytochrome P450 2C19 (AID 899); also: nearly all actives have a fitted effect of over 60% in size; also: potency is read from the fitted curve at half-maximal effect
# Sequence of Cytochrome P450 2C19 (Homo sapiens) (P33261 whole entry, looked up): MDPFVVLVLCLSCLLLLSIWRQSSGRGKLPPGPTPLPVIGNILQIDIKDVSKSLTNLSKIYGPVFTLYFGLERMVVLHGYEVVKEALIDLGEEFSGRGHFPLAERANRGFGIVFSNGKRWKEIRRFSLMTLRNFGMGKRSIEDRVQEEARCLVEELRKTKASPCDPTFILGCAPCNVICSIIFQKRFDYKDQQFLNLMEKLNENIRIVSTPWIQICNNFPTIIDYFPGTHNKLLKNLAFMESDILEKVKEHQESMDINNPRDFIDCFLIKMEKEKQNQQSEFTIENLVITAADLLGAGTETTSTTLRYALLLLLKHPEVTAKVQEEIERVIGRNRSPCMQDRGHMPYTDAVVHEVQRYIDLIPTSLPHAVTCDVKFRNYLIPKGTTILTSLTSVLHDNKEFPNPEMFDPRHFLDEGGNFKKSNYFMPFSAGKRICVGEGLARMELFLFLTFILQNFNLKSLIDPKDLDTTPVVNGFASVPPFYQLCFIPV
# Outline: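 Human CYP2C19 (5nM) with Luciferin-H EGE at 10uM (its KM) in 50mM KPO4 was preincubated with compound for 10 min at 37C. NADPH regeneration started a 60 min 37C reaction. Luciferin was read by luminescence, normalized to 57uM ketoconazole.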
# [5] = target: Cytochrome P450 2D6 (Homo sapiens) (UniProt P10635); test: qHTS Assay for Inhibitors and Substrates of Cytochrome P450 2D6 (AID 891);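 also: luciferin methyl ether substrate demethylated by CYP2D6 with NADPH regeneration; % is scaled to controls: 0 for no effect and ±100 for the full control effect; nearly all actives have a fitted effect of over 60% in size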
# Sequence of Cytochrome P450 2D6 (Homo sapiens) (P10635 whole entry, looked up): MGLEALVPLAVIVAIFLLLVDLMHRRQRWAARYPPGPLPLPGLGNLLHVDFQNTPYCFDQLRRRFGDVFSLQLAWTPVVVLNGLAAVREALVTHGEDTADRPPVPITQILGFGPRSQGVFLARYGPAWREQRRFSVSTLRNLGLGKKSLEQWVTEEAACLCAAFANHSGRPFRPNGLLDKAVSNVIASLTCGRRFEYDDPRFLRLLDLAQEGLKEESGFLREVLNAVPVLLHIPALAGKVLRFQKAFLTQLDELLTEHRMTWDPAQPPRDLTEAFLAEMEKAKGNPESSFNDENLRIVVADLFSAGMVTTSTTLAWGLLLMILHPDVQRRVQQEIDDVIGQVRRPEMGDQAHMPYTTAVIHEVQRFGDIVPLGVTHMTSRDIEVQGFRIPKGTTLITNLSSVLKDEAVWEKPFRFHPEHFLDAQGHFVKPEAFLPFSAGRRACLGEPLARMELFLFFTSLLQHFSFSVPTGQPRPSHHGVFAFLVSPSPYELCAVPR
# Outline: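 Human CYP2D6 (5 nM) with 30 uM Luciferin-ME EGE (at Km) in 100 mM KPO4, compound preincubated 10 min, then NADPH regeneration system for 60 min at room temperature. Luciferin read by luminescence; normalized to 1.43 uM quinidine.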
SMILES,Potency [1],Potency [2],"activity change, positive = activation [3]",Potency [4],Potency [5],"activity change, negative = inhibition [2]"
COC(=O)[C@@H]1CC[C@H](C)[C@@H](c2ccc(C)cc2)N1C(=O)c1ccc(/C=N\O[C@@H](C)c2cn([C@H](CO)Cc3ccccc3)nn2)cc1,3.16 µM (active) and 2.51 µM (active),1.26 µM (active) and 3.16 µM (active),-62.7% [at 11.4 µM] and -101% [at 11.4 µM],3.98 µM (active),,
CCC(=O)[C@]12O[C@@]3(C4C(=O)OCCC41)N(Cc1ccccc1)C(C)=C(C(=O)OC)C(c1ccccc1)N3C2=O (some centres undefined),inactive,1.26 µM (active),-106% [at 11.4 µM],inactive,inactive,
CC1C=CCCOC1c1ccccc1 (centres undefined),inactive,,,,inactive,-13.6% [at 11.4 µM]
C=C(C)C(O)/C=C/c1ccc(Br)cc1 (centres undefined),3.16 µM (active),3.98 µM (active),-65.3% [at 11.4 µM],0.02 µM (active),,
COC(=O)C/C=C\[C@@H](C)[C@@H](/C=N\O[C@@H](C)c1cc(-c2c(C)cc(C)cc2C)no1)NS(=O)(=O)c1ccc(C)cc1,2.51 µM (active),3.16 µM (active),-103% [at 11.4 µM],3.16 µM (active),,
COC(=O)NC(c1cccc(F)c1)[C@]1(C(C)=O)CCCC1=O (some centres undefined),inactive,,,,inactive,-13.9% [at 11.4 µM]
COc1ccc(O[C@H]2C=C[C@@H](c3ccccc3)O[C@H]2COC(=O)CC/C(C)=N\OC[C@@H](O)[C@H]2O[C@H]3OC(C)(C)O[C@H]3[C@@H]2O)cc1,1.58 µM (active),3.98 µM (active),-92.2% [at 11.4 µM],0.005 µM (active),,
COC(=O)NC(c1ccccc1)C(C#N)C(=O)OC (centres undefined),inactive,,,,inactive,-16.5% [at 11.4 µM]
COC(=O)NC(/C(C(=O)OC)=C(\C)NCc1ccccc1)c1ccc(F)cc1 (centres undefined),2.51 µM (active),3.16 µM (active),-71.8% [at 11.4 µM],0.251 µM (active),,
COC(=O)C/C=C\[C@@H](C)[C@@H](/C=N\OC[C@@H]1O[C@H](c2ccccc2)C=C[C@@H]1Oc1ccc(OC)cc1)NS(=O)(=O)c1ccc(C)cc1,1.26 µM (active),5.01 µM (active),-96.1% [at 11.4 µM],0.398 µM (active),,
COc1cccc(/C=C/C2=CC3(C)CC2(C)C(c2cccc(OC)c2)CC3=O)c1 (centres undefined),3.16 µM (active),3.98 µM (active),-78.1% [at 11.4 µM],2 µM (active),,
CC12C=C(/C=C/C=C/c3ccccc3)C(C)(C1)C(/C=C/c1ccccc1)CC2=O (centres undefined),3.16 µM (active),3.98 µM (active),-62.5% [at 11.4 µM],1.58 µM (active),,
Cc1cc(F)ccc1OC1C=CC(c2ccc3c(c2)OCO3)OC1CO (centres undefined),3.16 µM (active),3.16 µM (active),-72.5% [at 11.4 µM],inactive,,
C=CCOC(=O)C(C(C)=O)C(NC(=O)OC)c1cccc(C(F)(F)F)c1 (centres undefined),inactive,1.58 µM (active),-104% [at 11.4 µM],0.1 µM (active),,
CCCCOC(OCCCC)[C@H](O)CSc1ccc2ccccc2c1,2 µM (active),5.01 µM (active),-60.8% [at 11.4 µM],3.16 µM (active),,
CNc1ccccc1C(=O)OCC(=O)c1ccccc1,inactive,,,,inactive,-18.7% [at 11.4 µM]
C=CCC1C=CC(Oc2ccc(OC)cc2)C(CO)O1 (centres undefined),inactive,3.98 µM (active),-64.8% [at 11.4 µM],inactive,inactive,
CCOC(=O)OCC1C=C[C@H](c2cc(-c3ccccc3)ccc2O)C(c2ccc(C(C)=O)cc2)O1 (some centres undefined),0.316 µM (active),3.16 µM (active),-86.1% [at 11.4 µM],3.16 µM (active),,
CC1(C)OC(C(O)(c2ccccc2)c2ccccc2)C(C(O)(c2ccccc2)c2ccccc2)O1 (centres undefined),inactive,2.51 µM (active),-63.1% [at 11.4 µM],inactive,,
COc1ccc(/C=C/NC(=O)Cc2ccc(OC)c(OC)c2)cc1,inactive,3.16 µM (active),-57.1% [at 11.4 µM] and -101% [at 11.4 µM],inactive,,

SMILES,Potency [1],Potency [2],"activity change, positive = activation [3]",Potency [4],Potency [5],"activity change, negative = inhibition [2]"
Cc1cc(C)cc(/C=C/C2OCC(O)C2Oc2ccc(C3CCCC3)cc2)c1 (centres undefined),inactive,3.16 µM (active),-62.6% [at 11.4 µM] and -33.3% [at 11.4 µM],inactive,inactive,
C=CCOC(=O)/C=C/NC(=O)/C=C/C=C/CCCCCCCC(C)O (centres undefined),3.98 µM (active) and 2.51 µM (active),3.16 µM (active) and 3.98 µM (active),-72.9% [at 11.4 µM] and -68.1% [at 11.4 µM],inactive,,
COc1ccc(O[C@H]2C=C[C@@H](c3ccccc3)O[C@H]2COC(=O)CC/C(C)=N\O[C@@H](C)c2cn([C@H](CO)Cc3ccccc3)nn2)cc1,1.26 µM (active),3.98 µM (active) and 5.01 µM (active),-87.6% [at 11.4 µM] and -97.7% [at 11.4 µM],63.1 nM (active) and 631 nM (active),,
CCOC(=O)OCC1OC(C#Cc2ccccc2)C=CC1Oc1cccc(N(C)C)c1 (centres undefined),2.51 µM (active),3.98 µM (active),-91.5% [at 11.4 µM],1.58 µM (active),,
COc1ccc(OCC2CC3C(CCC(C)C3c3ccc(Br)cc3)C(=O)O2)cc1 (centres undefined),inactive,3.98 µM (active),-84.4% [at 11.4 µM],inactive,,
CC12C=C(/C=C/c3ccc(Br)cc3)C(C)(C1)C(c1ccc(Br)cc1)CC2=O (centres undefined),2.51 µM (active),3.98 µM (active),-72.7% [at 11.4 µM],inactive,,
COc1ccc(O[C@H]2C=C[C@@H](c3ccccc3)O[C@H]2COC(=O)CC/C(C)=N/OCC[C@@H]2C=C[C@H](OC(C)=O)[C@H](COC(C)=O)O2)cc1,3.98 µM (active),3.98 µM (active),-91.8% [at 11.4 µM],0.398 µM (active),,
C/C(CCC(=O)OC[C@@H]1O[C@H](C#Cc2ccccc2)C=C[C@@H]1Oc1ccc(C)cc1)=N/O[C@@H](C)c1cn([C@H](CO)Cc2ccccc2)nn1,3.16 µM (active),3.98 µM (active) and 3.16 µM (active),-114% [at 11.4 µM] and -117% [at 11.4 µM],3.98 µM (active),,
CC12CC3OS(=O)OC3CC3C4C(C(OCc5ccccc5)C31)C42 (centres undefined),inactive,,,,inactive,-26.1% [at 11.4 µM]
COc1cccc([C@@H]2Oc3ccc(OC)cc3/C(=N/OC[C@@H](C)[C@H](OCc3ccccc3)C(C)C)[C@@H]2O)c1,3.98 µM (active),3.16 µM (active),-89.7% [at 11.4 µM],2 µM (active),,
CCN1C(C)=C(C(=O)OC)C(c2ccccc2)N2C(=O)[C@](O)(C(=O)OC)C(c3ccccc3)C(C(=O)c3ccccc3)=C12 (some centres undefined),inactive,3.16 µM (active),-65.7% [at 11.4 µM],inactive,,
CCCCC1CN2C(CCC(C)C2c2ccc(Br)cc2)C(=O)O1 (centres undefined),inactive,3.98 µM (active),-38.2% [at 11.4 µM] and -43.4% [at 11.4 µM] and -62.6% [at 11.4 µM],1.26 µM (active),,
C=CCc1cccc(C2C(C)CCC3C(=O)N4C(Cc5c([nH]c6ccccc56)C4c4cc(OC)c(OC)c(OC)c4)C(=O)N32)c1 (centres undefined),inactive,3.98 µM (active),-74.3% [at 11.4 µM],inactive,,
CC(=O)OCC1OC(C#Cc2ccc(F)cc2F)C=CC1OC(C)=O (centres undefined),5.01 µM (active),3.16 µM (active),-91.4% [at 11.4 µM],2.51 µM (active),,
COc1ccc(O[C@H]2C=C[C@@H](c3ccccc3)O[C@H]2CO/N=C2/c3cc(OC)ccc3O[C@@H](c3cccc(OC)c3)[C@H]2O)cc1,3.16 µM (active),3.16 µM (active),-100% [at 11.4 µM],0.501 µM (active),,
CC(=O)c1ccc(C2C=CC(Oc3ccc(-c4ccccc4)cc3)C(CO)O2)cc1 (centres undefined),3.98 µM (active),,,,inactive,0.0168% [at 11.4 µM]
COc1ccc(OC2C=CC(c3ccccc3)OC2CO)c(C(C)(C)C)c1 (centres undefined),3.16 µM (active),0.794 µM (active),-79.5% [at 11.4 µM],3.16 µM (active),inactive,
CC(=O)c1ccc(OC2C(O)COC2/C=C/c2ccc(Cl)cc2)cc1 (centres undefined),inactive,,-50% [at 11.4 µM],inactive,inactive,-27.7% [at 11.4 µM]
CC1(C)OC(C(O)(c2cc(F)c(F)c(F)c2)c2cc(F)c(F)c(F)c2)C(C(O)(c2cc(F)c(F)c(F)c2)c2cc(F)c(F)c(F)c2)O1 (centres undefined),inactive,,,inactive,inactive,-15% [at 11.4 µM]
C=C(C)CC1(c2ccccc2)Oc2ccccc2-c2nc3cc(Cl)c(Cl)cc3nc21 (centres undefined),inactive,,,inactive,inactive,-4.89% [at 11.4 µM]
